Laboratory results: PubChem BioAssay AID431 (Sanford-Burnham Center for Chemical Genomics, 2006)
The whole screen tested about 63,000 compounds, of which about 1,100 (1.7%) were called active. Only a selection was taken, and actives are over-represented in it overall. Results with a measured potency or affinity are listed apart. Unmarked numbers belong to inactive results.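 The calls were made as follows: active = compounds whose percent cytotoxicity in the single-dose primary screen, scaled between solvent and toxic-drug controls, exceeds 50; inactive = the rest.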

Experiment: viability loss of HPDE-C7K cells – cell-based, fluorescence, HTS, primary screen (AID 431);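 also: 0% = DMSO solvent wells and 100% = doxorubicin-treated wells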
Details: HPDE-C7K KRASV12 cells, Alamar Blue viability, 48 h; at 10 µM; stronger effect = higher value

Row | Compound | cytotoxicity
1 | CSc1ccc2[nH]c(=O)cc(C)c2c1 | -15.6%
2 | CCN(CC)S(=O)(=O)c1ccc(-c2nnc(SCC(=O)Nc3nc(C)cs3)o2)cc1 | 20.5%
3 | COc1ccccc1C(c1nnnn1CS(=O)(=O)c1ccc(C)cc1)N1CCSCC1 (stereo not drawn) | -16.2%
4 | CC(C)c1nnc(NC(=O)c2c(O)c3cccc4c3n(c2=O)CCC4)s1 | 49.4%
5 | COc1ccccc1N1CCN(c2nc(N)c(C#N)c(CC#N)c2C#N)CC1 | -4.3%
6 | COc1ccc(C(=O)NCC(=O)n2nc(C)cc2C)cc1OC | 13.4%
7 | O=C1CCCc2sc3c(c2N1)CCCCC3 | 6.3%
8 | c1ccc(-c2nc(NCC3CCCO3)c3ccccc3n2)nc1 (stereo not drawn) | 9.5%
9 | CSc1ccc(S(=O)(=O)Nc2ccc3c(c2)OCCO3)cc1 | 9.5%
10 | CCCOc1ccc2ccccc2c1/C=N/n1c(C)nnc1-n1nc(C)cc1C | 39.3%
11 | Cc1csc(NC(=O)C2CCN(C(=O)CSc3nnc(C)n3Cc3ccccc3)CC2)n1 | -14%
12 | Cc1ccc2cc(CN(Cc3ccccc3)Cc3nnnn3C3CCCC3)c(=O)[nH]c2c1 | 56.3% (active)
13 | CCc1ccc(-c2nc(CN3CCC(C(=O)NCCN(CC)c4ccccc4)CC3)c(C)o2)cc1 | 39.2%
14 | CN=C(Nc1cc(C)nn1CCC#N)c1ccccc1F | 4.4%
15 | CC(C)CCNc1ncnc2c1nnn2Cc1ccccc1Cl | -8.2%
16 | Cc1c(N=C2SCC(=O)N2c2c(C)n(C)n(-c3ccccc3)c2=O)c(=O)n(-c2ccccc2)n1C | 15.2%
17 | CC1CCN(S(=O)(=O)c2ccc(NC(=O)c3cccs3)cc2)CC1 | 15.7%
18 | CCCC(C(=O)NCc1ccco1)N(C(=O)CNS(=O)(=O)c1ccc(Cl)cc1)C1CCCC1 (stereo not drawn) | 2.5%
19 | CCCCNS(=O)(=O)c1ccc2nc(SCC(=O)Nc3sccc3C#N)[nH]c2c1 | 80.6% (active)
20 | O=C1N(CC(=O)N2CCc3ccccc32)CCN1Cc1ccccc1Cl | -7.2%
21 | COc1cc(Cl)c(C)cc1NC(=O)CSc1nc2ccccc2o1 | -5.2%

Row | Compound | cytotoxicity
22 | COc1cccc(C2CC(=O)Nc3cc4c(cc32)OCCO4)c1OC(C)C (stereo not drawn) | 34.4%
23 | C=CCn1c(SCC(=O)NC(=O)NCc2ccco2)nc2sc(CC)cc2c1=O | 63.4% (active)
24 | CCOC(=O)c1sc2nc(NC(=O)C3CCCCC3)sc2c1C | 68.2% (active)
25 | COc1ccc(CCNC(=O)Cn2c(=O)n(Cc3ccco3)c(=O)c3ccc(Cl)cc32)cc1OC | 4.2%
26 | O=C(C1CCN(S(=O)(=O)Cc2ccccc2)CC1)N1CCN(c2ncccn2)CC1 | 11.4%
27 | COc1ccc(C2=Nn3c(nnc3-c3ccccc3)SC2)cc1OC | 0.4%
28 | COc1cccc(N2CCN(c3ncnc4c3[nH]c3ccc(F)cc34)CC2C)c1 (stereo not drawn) | 121% (active)
29 | CCOc1ccccc1Oc1ccc(C(F)(F)F)cn1 | -8.8%
30 | COc1ccc(C2C(C#N)=C(C)NC3=C2C(=O)c2ccccc23)cc1 (stereo not drawn) | 53.8% (active)
31 | O=C(O)C1C2C=CC3(CN(Cc4ccncc4)C(=O)C13)O2 (stereo not drawn) | -2.7%
32 | O=C(NCCN1C(=O)C2C3C=CC(C3)C2C1=O)Nc1ccc(Br)cc1 (stereo not drawn) | 8.1%
33 | Cc1cccc(N2CCN(C(=O)COc3cc(=O)n(C)c4ccccc34)CC2C)c1 (stereo not drawn) | -5.4%
34 | COc1cc([C@@H]2c3cc4c(cc3[C@H](O)[C@H]3COC(=O)[C@H]23)OCO4)cc(OC)c1OC | 70% (active)
35 | CC(=O)c1sc(NC(=O)c2ccc(Cn3cc(Br)cn3)o2)nc1C | 1.1%
36 | COC(=O)c1coc(-c2ccc(C)cc2)c1C(=O)OC | -19.4%
37 | CCN(CC)c1ccc(NC(=O)C2CCCN(S(=O)(=O)c3cccnc3)C2)c(C)c1 (stereo not drawn) | -9.5%
38 | CCc1ccc(Cn2nnc(C(=O)Nc3cccc(C)c3)c2N)cc1 | -0.7%
39 | CC(C)(C)NC(=O)Cn1c(SCC(=O)N2CCCCCC2)nc2ccccc21 | -0.2%
40 | CC(=O)Nc1cc(C(F)(F)F)ccc1N1CCOCC1 | -2.7%
41 | CCN(CC)c1ccc2cc(C(=O)Nc3ccccn3)c(=O)oc2c1 | 18.9%
42 | COc1ccc(-c2noc(C3CCCN(C(=O)c4cccs4)C3)n2)cc1 (stereo not drawn) | -10.3%

Row | Compound | cytotoxicity
43 | CS(=O)(=O)N(CC(=O)N1CCC(C(N)=O)CC1)c1ccc(Oc2ccccc2)cc1 | 4.5%
44 | CCOC(=O)c1c(C)[nH]c(C(=O)CSc2nnnn2-c2ccccc2)c1C | -2.7%
45 | COCc1cc(=O)[nH]c(Nc2nc3ccccc3o2)n1 | 28.8%
46 | CCn1cc(C(=O)NCc2ccccc2OC)c(=O)c2ccc(C)nc21 | -1.4%
47 | CC(=O)C1=C(C)NC(C)=C(C(C)=O)C1c1ccc(-c2ccccc2Cl)o1 | -13%
48 | O=S(=O)(c1cccc(Cl)c1)N1CCCC1 | -5.7%
49 | CC(C)Cc1nc(N2CCN(C(=O)c3ccco3)CC2)c(C#N)c2c1CCC2 | 63.2% (active)
50 | COc1cccc(CCC(=O)O)c1OC | -7%
51 | CCCCOc1ncnc2c1[nH]c1ccc(F)cc12 | 5%
52 | Cc1nnc2sc(-c3cccc(NC(=O)c4cccnc4)c3)nn12 | -1%
53 | Cc1c(/C=N/n2cnnc2)c2ccccc2n1CCOc1ccccc1 | 43.4%
54 | c1ccc(Cn2nnnc2CN2CCN(Cc3ccc4c(c3)OCO4)CC2)cc1 | -0.4%
55 | O=C(Nc1c(C(=O)O)oc2ccc(Br)cc12)c1ccccc1 | 31.7%
56 | N#Cc1nc(COc2ccccc2)oc1NCCN1CCOCC1 | -18.1%
57 | Cc1ccc2c(c1)NC(=O)C(CC(=O)NCCCN1CCCC1=O)O2 (stereo not drawn) | -1%
58 | COc1cc(-c2c(C#N)c(N)nc3c2c(C)nn3-c2ccc(C)c(C)c2)cc(OC)c1OC | 57.8% (active)
59 | CCCCN(C)S(=O)(=O)c1ccc(C(=O)Nc2nnc(-c3cccs3)o2)cc1 | 32.1%
60 | CCn1cc(C(=O)NCc2ccccn2)c(=O)c2cc(F)c(N3CCN(C)CC3)cc21 | 2.1%
61 | Cc1ccc2[nH]c(=O)c(CN(Cc3ccccc3)Cc3nnnn3C3CCCC3)cc2c1 | 47.8%
62 | CC1(C)CC(=O)c2cnc(NC(=O)CCc3ccccc3)nc2C1 | -12.6%
63 | FC(F)(F)c1cc(-c2ccccc2)nc(N2CCCCC2)n1 | -12.8%
